Measured values: PubChem BioAssay (NCI)
The panel holds about 79,000 compounds, 15% with a hit somewhere; the sample as a whole holds those more often. The source made the active and inactive calls. No stated cut-off is given here; in the data, active means growth inhibition above about 70%; inactive means the rest.

What was measured:
[1] = NCI Yeast Anticancer Drug Screen. Data for the rad52 strain (AID 147);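 further: 0% = growth of vehicle-treated control cultures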; settings: S. cerevisiae rad52 mutant growth inhibition, active compounds read high
Outline: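 Growth of repair-deficient yeast cells was compared between compound-treated and vehicle-treated cultures to give percent inhibition.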

[2] = NCI Yeast Anticancer Drug Screen. Data for the wt1 strain (AID 149);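 further: 0% = growth of vehicle-treated wt1 cultures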; settings: S. cerevisiae wt1 strain (SPY 50644) growth inhibition, active compounds read high
Outline: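 Growth inhibition read against vehicle controls after compound exposure of the wt1 yeast strain.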

[3] = NCI Yeast Anticancer Drug Screen. Data for the rad50EPP+ strain (AID 151);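 further: 0% = growth of vehicle-treated control cultures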; settings: S. cerevisiae rad50 mutant strain, active compounds read high
Outline: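 Measured: growth inhibition of rad50EPP+ yeast. Reference: vehicle-treated controls. Screen uses strains with defined genetic alterations in DNA damage repair or cell cycle control.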

[4] = NCI Yeast Anticancer Drug Screen. Data for the mgt1 strain (AID 153); settings: S. cerevisiae mgt1 mutant growth inhibition, active compounds read high
Outline: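 Compounds were applied to mgt1 mutant yeast, and growth was then compared against vehicle-treated control cultures to give percent inhibition.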

[5] = NCI Yeast Anticancer Drug Screen. Data for the rad50 strain (AID 155);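 further: 0% = growth of vehicle-only cultures of the same strain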; settings: S. cerevisiae rad50 strain growth inhibition, active compounds read high
Outline: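 Readout: growth inhibition relative to vehicle-treated cultures. Compound exposure was carried out in a genetically defined yeast strain deficient in DNA damage repair.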

[6] = NCI Yeast Anticancer Drug Screen. Data for the mec2-1 strain (AID 157); settings: S. cerevisiae mec2-1 strain, active compounds read high
Outline: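 Compounds were applied to mec2-1 yeast cells. Their growth was then compared with that of vehicle-treated cultures to give growth inhibition.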

[7] = NCI Yeast Anticancer Drug Screen. Data for the rad14 strain (AID 159);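 further: 0% = growth of vehicle-treated control cultures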; settings: S. cerevisiae rad14 strain growth inhibition, active compounds read high
Outline: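 Growth inhibition vs vehicle controls; genetically altered yeast strain (DNA damage repair defect) treated with test compounds.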

[8] = NCI Yeast Anticancer Drug Screen. Data for the sgs1 mgt1 strain (AID 161);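 further: 0% = growth of cultures given vehicle only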; settings: S. cerevisiae sgs1 mgt1 strain, active compounds read high
Outline: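 This yeast growth screen uses a strain with defined DNA-repair lesions; compound-treated growth is compared with vehicle-treated growth.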

[9] = NCI Yeast Anticancer Drug Screen. Data for the CLN2oe strain (AID 163);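 further: 0% = growth of vehicle-only control cultures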; settings: S. cerevisiae CLN2oe strain, active compounds read high
Outline: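 Cells of an engineered yeast line with disturbed cell-cycle regulation are treated with compound. Inhibition of growth is then calculated relative to the vehicle-treated reference.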

[10] = NCI Yeast Anticancer Drug Screen. Data for the cln2 rad14 strain (AID 165);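 further: 0% = growth equal to vehicle treated cultures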; settings: S. cerevisiae cln2 rad14 strain, active compounds read high
Outline: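 Strain: cln2 rad14 yeast, altered in cell cycle control and DNA damage repair. Read-out: growth inhibition vs vehicle.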

[11] = NCI Yeast Anticancer Drug Screen. Data for the bub3 strain (AID 167); settings: S. cerevisiae bub3 mutant strain, active compounds read high
Outline: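 Readout: yeast growth inhibition, expressed relative to vehicle-only wells. The test organism is a mutant strain from a panel with lesions in DNA repair or checkpoint genes.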

[12] = NCI Yeast Anticancer Drug Screen. Data for the wt2 strain (AID 169);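 further: 0% = growth of vehicle-treated yeast cultures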; settings: S. cerevisiae wt2 strain growth inhibition, active compounds read high
Outline: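 Growth of compound-treated yeast is measured and expressed as inhibition relative to vehicle-only controls.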

[13] = NCI Yeast Anticancer Drug Screen. Data for the mlh1 strain (AID 171);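 further: 0% = growth of vehicle-treated control cultures of the same strain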; settings: S. cerevisiae mlh1 strain growth inhibition, active compounds read high
Outline: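 Test agents were incubated with yeast bearing a defined DNA damage repair or cell cycle control alteration; values are growth inhibition normalised to vehicle-treated cultures.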

[14] = NCI Yeast Anticancer Drug Screen. Data for the sgs1 strain (AID 173);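 further: 0% = growth of vehicle-only control cultures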; settings: S. cerevisiae sgs1 mutant, active compounds read high
Outline: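 Strain with an altered DNA repair or cell cycle pathway exposed to compound. Growth then measured. Value = inhibition versus vehicle control.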

[15] = NCI Yeast Anticancer Drug Screen. Data for the mlh1 rad18 strain (AID 175); settings: S. cerevisiae mlh1 rad18 strain growth inhibition, active compounds read high
Outline: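 A repair-deficient yeast strain is exposed to test compound, and growth is scored relative to vehicle-treated controls.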

[16] = NCI Yeast Anticancer Drug Screen. Data for the rad18 strain (AID 177); settings: S. cerevisiae rad18 mutant growth inhibition, active compounds read high
Outline: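 DNA-repair-defective yeast; compound treatment; growth inhibition scored against vehicle.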

[17] = at 5.0 µM (retest, dose inferred, filed as 0.5)
[18] = at 50.0 µM (retest, dose inferred, filed as 5.0)

Measured: growth inhibition

Cc1ccc(I)cc1N=C=S
active: [1]; at 33.0 µM 82% | [1]; at 100.0 µM 99% | [2]; at 33.0 µM 74% | [2]; at 100.0 µM 99% | [3]; at 33.0 µM 96% | [3]; at 100.0 µM 99% | [4]; at 33.0 µM 96% | [4]; at 100.0 µM 99% | [5]; at 33.0 µM 94% | [5]; at 50.0 µM 79.1% | [5]; at 100.0 µM 99% | [6]; at 33.0 µM 82% | [6]; at 100.0 µM 99% | [7]; at 33.0 µM 94% | [7]; at 100.0 µM 99% | [8]; [18] 100% | [9]; at 100.0 µM 98% | [10]; [18] 100% | [11]; at 33.0 µM 96% | [11]; [18] 100% | [11]; at 100.0 µM 99% | [12]; at 33.0 µM 82% | [12]; at 100.0 µM 99% | [13]; at 33.0 µM 93% | [13]; at 100.0 µM 99% | [14]; at 33.0 µM 83% | [14]; at 100.0 µM 99% | [16]; at 33.0 µM 86% | [16]; at 100.0 µM 99%
inactive: [1]; at 1.2 µM -5% | [1]; at 3.7 µM 6% | [1]; at 11.0 µM 22% | [2]; at 1.2 µM -12% | [2]; at 3.7 µM -14% | [2]; at 11.0 µM -9% | [3]; at 1.2 µM 15% | [3]; at 3.7 µM 36% | [3]; at 11.0 µM 63% | [4]; at 1.2 µM 31% | [4]; at 3.7 µM 44% | [4]; at 11.0 µM 53% | [5]; at 1.2 µM 8% | [5]; at 3.7 µM 6% | [5]; [17] 32% | [5]; at 11.0 µM 25% | [5]; [18] 62% | [6]; at 1.2 µM -4% | [6]; at 3.7 µM 8% | [6]; [17] 48% | [6]; at 11.0 µM 8% | [6]; [18] 62% | [6]; at 50.0 µM 56.9% | [7]; at 1.2 µM -11% | [7]; at 3.7 µM -10% | [7]; at 11.0 µM 11% | [8]; [17] 0% | [9]; at 1.2 µM -2% | [9]; at 3.7 µM 6% | [9]; at 11.0 µM 10% | [9]; at 33.0 µM 68% | [10]; [17] 52% | [11]; at 1.2 µM 7% | [11]; at 3.7 µM 28% | [11]; [17] 7% | [11]; at 11.0 µM 37% | [12]; at 1.2 µM -21% | [12]; at 3.7 µM -12% | [12]; at 11.0 µM 4% | [13]; at 1.2 µM 28% | [13]; at 3.7 µM 28% | [13]; at 11.0 µM 44% | [14]; at 1.2 µM 6% | [14]; at 3.7 µM 2% | [14]; at 11.0 µM 18% | [15]; [17] 35% | [15]; [18] 50% | [15]; at 50.0 µM 63.1% | [16]; at 1.2 µM 10% | [16]; at 3.7 µM 24% | [16]; at 11.0 µM 41%

CCOc1ccc(C(=O)CCC(=O)O)c(C)c1
inactive: [1]; at 1.2 µM -1% | [1]; at 3.7 µM 0% | [1]; at 11.0 µM -5% | [1]; at 33.0 µM -1% | [1]; at 100.0 µM 4% | [2]; at 1.2 µM 3% | [2]; at 3.7 µM -1% | [2]; at 11.0 µM 4% | [2]; at 33.0 µM 5% | [2]; at 100.0 µM 17% | [3]; at 1.2 µM -2% | [3]; at 3.7 µM -2% | [3]; at 11.0 µM 0% | [3]; at 33.0 µM -3% | [3]; at 100.0 µM 3% | [4]; at 1.2 µM -4% | [4]; at 3.7 µM -3% | [4]; at 11.0 µM 1% | [4]; at 33.0 µM 2% | [4]; at 100.0 µM 21% | [5]; at 1.2 µM -2% | [5]; at 3.7 µM 4% | [5]; [17] 13% | [5]; at 11.0 µM 1% | [5]; at 33.0 µM 8% | [5]; [18] 14% | [5]; at 100.0 µM 12% | [6]; at 1.2 µM 0% | [6]; at 3.7 µM -7% | [6]; [17] -10% | [6]; at 11.0 µM -16% | [6]; at 33.0 µM 4% | [6]; [18] 13% | [6]; at 100.0 µM 15% | [7]; at 1.2 µM 0% | [7]; at 3.7 µM 1% | [7]; at 11.0 µM 7% | [7]; at 33.0 µM 13% | [7]; at 100.0 µM 25% | [8]; [17] 9% | [8]; [18] 4% | [9]; at 1.2 µM 0% | [9]; at 3.7 µM -1% | [9]; at 11.0 µM 4% | [9]; at 33.0 µM 12% | [9]; at 100.0 µM 20% | [10]; [17] -12% | [10]; [18] 44% | [11]; at 1.2 µM -9% | [11]; at 3.7 µM -11% | [11]; [17] -17% | [11]; at 11.0 µM -1% | [11]; at 33.0 µM -8% | [11]; [18] 14% | [11]; at 100.0 µM 36% | [12]; at 1.2 µM 1% | [12]; at 3.7 µM 2% | [12]; at 11.0 µM 2% | [12]; at 33.0 µM 6% | [12]; at 100.0 µM 16% | [13]; at 1.2 µM -2% | [13]; at 3.7 µM -6% | [13]; at 11.0 µM -10% | [13]; at 33.0 µM 3% | [13]; at 100.0 µM 12% | [14]; at 1.2 µM 0% | [14]; at 3.7 µM -1% | [14]; at 11.0 µM 1% | [14]; at 33.0 µM 1% | [14]; at 100.0 µM 8% | [15]; [17] 16% | [15]; [18] -1% | [16]; at 1.2 µM -2% | [16]; at 3.7 µM -4% | [16]; at 11.0 µM -6% | [16]; at 33.0 µM -16% | [16]; at 100.0 µM -17%
